Data: PubChem BioAssay AID1159580 (chemical genetic matrix, 2015)
Among all 5,500 compounds or so, about 2,000 (36%) were called active. Inconclusive results (about 18%) are left out. Cut-off read from the data, not from the text of the source: active = normalized growth mostly below about 0.91 (no sharp cut-off); inconclusive = no clear call, values can overlap the other calls; inactive = mostly above about 0.92. Some of the results follow.

Assay: chemical genetic growth profiling, strain panel (AID 1159580);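 note: tested at 20 µM; growth read once vehicle control cultures reached saturation at 30 °C; 1 = growth at the plate median or of vehicle wells; lower values mean less growth of the strain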
Conditions: S. cerevisiae deletion strains, growth OD
[1] = locus YAR019C, strain CDC15, active compounds read low
[2] = locus YBL105C, strain PKC1, active compounds read low
[3] = locus YBR135W, strain CKS1, active compounds read low
[4] = locus YBR136W, strain MEC1, active compounds read low
[5] = locus YBR160W, strain CDC28, active compounds read low
[6] = locus YDL017W, strain CDC7, active compounds read low
[7] = locus YDL028C, strain MPS1, active compounds read low
[8] = locus YDL101C, strain DUN1, active compounds read low
[9] = locus YDL108W, strain KIN28, active compounds read low
[10] = locus YDL132W, strain cdc53, active compounds read low
[11] = locus YDL214C, strain PRR2, active compounds read low
[12] = locus YDR052C, strain DBF4, active compounds read low
[13] = locus YDR054C, strain cdc34, active compounds read low
[14] = locus YDR226W, strain ADK1, active compounds read low
[15] = locus YDR477W, strain SNF1, active compounds read low
[16] = locus YER123W, strain YCK3, active compounds read low
[17] = locus YER133W, strain GLC7, active compounds read low
[18] = locus YFL009W, strain cdc4, active compounds read low
[19] = locus YFL029C, strain CAK1, active compounds read low
[20] = locus YFR003C, strain YPI1, active compounds read low
[21] = locus YFR019W, strain FAB1, active compounds read low
[22] = locus YFR028C, strain CDC14, active compounds read low
[23] = locus YGR040W, strain KSS1, active compounds read low
[24] = locus YGR052W, strain FMP48, active compounds read low
[25] = locus YGR092W, strain DBF2, active compounds read low
[26] = locus YHR030C, strain SLT2, active compounds read low
[27] = locus YHR079C, strain IRE1, active compounds read low
[28] = locus YHR082C, strain KSP1, active compounds read low
[29] = locus YHR205W, strain SCH9, active compounds read low
[30] = locus YIL147C, strain SLN1, active compounds read low
[31] = locus YJL095W, strain BCK1, active compounds read low
[32] = locus YJL128C, strain PBS2, active compounds read low
[33] = locus YJL157C, strain FAR1, active compounds read low
[34] = locus YJR016C, strain ILV3, active compounds read low
[35] = locus YJR066W, strain TOR1 (second series), active compounds read low
[36] = locus YJR066W, strain TOR1, active compounds read low
[37] = locus YKL048C, strain ELM1, active compounds read low
[38] = locus YKL067W, strain YNK1, active compounds read low
[39] = locus YKL101W, strain HSL1, active compounds read low
[40] = locus YKL193C, strain SDS22, active compounds read low
[41] = locus YKL203C, strain TOR2, active compounds read low
[42] = locus YLR113W, strain HOG1, active compounds read low
[43] = locus YLR133W, strain CKI1, active compounds read low
[44] = locus YLR403W, strain SFP1, active compounds read low
[45] = locus YML070W, strain DAK1, active compounds read low
[46] = locus YMR001C, strain CDC5, active compounds read low
[47] = locus YMR205C, strain PFK2 (second series), active compounds read low
[48] = locus YMR277W, strain FCP1, active compounds read low
[49] = locus YNL006W, strain LST8, active compounds read low
[50] = locus YNL020C, strain ARK1, active compounds read low
[51] = locus YNL161W, strain CBK1, active compounds read low
[52] = locus YNL183C, strain NPR1, active compounds read low
[53] = locus YNL207W, strain RIO2, active compounds read low
[54] = locus YNL222W, strain SSU72, active compounds read low
[55] = locus YNL307C, strain MCK1 (second series), active compounds read low
[56] = locus YOL078W, strain AVO1, active compounds read low
[57] = locus YOL136C, strain PFK27, active compounds read low
[58] = locus YOR061W, strain CKA2, active compounds read low
[59] = locus YOR119C, strain RIO1, active compounds read low
[60] = locus YOR231W, strain MKK1, active compounds read low
[61] = locus YOR329C, strain SCD5, active compounds read low
[62] = locus YPL031C, strain PHO85, active compounds read low
[63] = locus YPL153C, strain RAD53, active compounds read low
[64] = locus YPL204W, strain HRR25, active compounds read low
[65] = locus YPL209C, strain IPL1, active compounds read low
[66] = locus YPL256C, strain CLN2, active compounds read low
[67] = locus YPR025C, strain CCL1, active compounds read low
[68] = locus YPR106W, strain ISR1, active compounds read low
[69] = locus YPR111W, strain DBF20, active compounds read low
[70] = strain NNK1, active compounds read low
[71] = strain TSCII, active compounds read low

Measured: normalized growth

Cc1csc2c(N3CCN(C(=S)Nc4ccc(C(F)(F)F)cc4)CC3)ncnc12
inactive: [1] 0.985 | [2] 0.989 | [3] 0.981 | [4] 0.982 | [5] 0.979 | [6] 0.992 | [7] 0.981 | [8] 0.988 | [9] 0.99 | [10] 0.998 | [11] 0.956 | [12] 0.999 | [13] 0.997 | [14] 0.997 | [15] 0.983 | [16] 0.937 | [17] 0.974 | [18] 0.992 | [19] 0.991 | [20] 0.992 | [21] 0.965 | [22] 0.978 | [23] 0.959 | [24] 1.02 | [25] 0.972 | [26] 0.979 | [27] 0.991 | [28] 1.04 | [29] 0.919 | [30] 0.992 | [31] 0.982 | [32] 0.96 | [33] 0.944 | [34] 0.993 | [35] 0.928 | [36] 1.06 | [37] 0.965 | [38] 0.963 | [39] 0.944 | [40] 0.986 | [41] 1.03 | [43] 0.959 | [44] 0.956 | [45] 0.924 | [46] 1 | [47] 0.949 | [48] 0.987 | [49] 0.988 | [50] 0.956 | [51] 0.98 | [52] 0.996 | [53] 0.978 | [54] 0.991 | [55] 0.937 | [56] 0.992 | [57] 0.922 | [58] 0.964 | [59] 1.03 | [60] 0.928 | [61] 0.986 | [62] 0.986 | [63] 0.979 | [64] 0.941 | [65] 0.984 | [66] 0.942 | [67] 0.982 | [68] 0.975 | [69] 0.977 | [70] 0.967 | [71] 0.992
active: [42] 0.826

Cc1csc2ncnc(N3CCN(C(=S)Nc4ccc(C(F)(F)F)cc4)CC3)c12
active: [42] 0.816
inactive: [1] 0.995 | [2] 0.987 | [3] 0.985 | [4] 1 | [5] 0.998 | [6] 1 | [7] 0.996 | [8] 0.985 | [9] 0.993 | [10] 0.996 | [11] 0.945 | [12] 1 | [13] 0.965 | [14] 0.994 | [15] 0.999 | [16] 0.926 | [17] 0.964 | [18] 0.99 | [19] 0.983 | [20] 0.996 | [21] 0.958 | [22] 0.993 | [23] 0.978 | [24] 0.999 | [25] 0.922 | [26] 0.919 | [27] 0.982 | [28] 1.02 | [29] 0.908 | [30] 1.01 | [31] 0.938 | [32] 0.92 | [33] 0.942 | [34] 0.995 | [35] 0.908 | [36] 1.02 | [37] 0.979 | [38] 0.968 | [39] 0.959 | [40] 0.996 | [41] 1.01 | [43] 0.95 | [44] 0.955 | [45] 0.94 | [46] 0.999 | [47] 0.954 | [48] 0.986 | [49] 0.989 | [50] 0.949 | [51] 0.997 | [52] 0.987 | [53] 0.991 | [54] 0.986 | [55] 0.958 | [56] 0.989 | [57] 0.933 | [58] 0.94 | [59] 1.01 | [60] 0.909 | [61] 0.998 | [62] 0.982 | [63] 0.932 | [64] 0.963 | [65] 0.977 | [66] 0.91 | [67] 0.984 | [68] 0.979 | [69] 0.978 | [70] 0.988 | [71] 1
